The results in this text go back to PubChem BioAssay (NCI).

About 79,000 compounds went through this panel and 15% of them were active in at least one assay; those are over-represented in the sample as a whole. A number with no mark means an inactive call. Rule as the data show it: active = growth inhibition above about 70%; inactive = the rest.

The nature of the assay: NCI Yeast Anticancer Drug Screen. Data for the bub3 strain (AID 167). The settings on record: S. cerevisiae bub3 mutant strain, at 50.0 µM, active compounds read high. The method, boiled down: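 Compounds were applied to a genetically altered yeast strain carrying a cell-cycle control defect. Growth inhibition was scored against vehicle-treated controls.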
`O=C(NCCCCCCNC(=O)NCc1ccco1)NCc1ccco1`: the growth inhibition is 0.05%. As to `c1ccc(COC(c2ccccc2)(c2ccccc2)c2ccccc2)cc1`, the growth inhibition was -0.85%. The value for `O=S(=O)(O)C(c1ccccc1)C(O)c1ccccc1` (centres undefined) was -20.9%.

As for `Nc1nc(N)c2nc(-c3ccc(O)cc3)c(-c3ccc(O)cc3)nc2n1`, the growth inhibition was 7.9%. To `CCOCCC(=N)OCC` belongs 4.2%.

On to `CC(NC(=O)NCCCl)C1CC1` (centres undefined), for which the growth inhibition was -14.4%. The value for `CC1OCC2CC3(O1)OC3C(COCC1OC3COC(C)OC4(C3)OC14)O2` (centres undefined) was -3.15%; that for `c1ccc(-c2cc(-c3ccncc3)c(-c3ccccc3)nn2)cc1` was -1.1%; that for `NC(=O)NC(=O)OCCOC(=O)NC(N)=O` was -8.85%. The value for `NCc1cnccn1` was 1.1%; that for `C=CCC(C(=C)C)(C(=O)OCC)C(=O)OCC` was -25.4%; that for `O=C(O)C1CCC(C(=O)O)S1` (centres undefined) was 9.9%. The value for `Cc1ccc(NC(=O)Oc2ccc(C#N)cc2)cc1Cl` was 29.8%; that for `CCC(=O)OC1(C(=O)OC)CCN(C)CC1` was 17.8%; that for `Cc1ccc(NC(=O)C(C)S)cc1` (centres undefined) was 25.7%. As to `Cc1ccc2cccc(OC(=O)Nc3cc(Cl)c(Cl)cc3Cl)c2n1`, the growth inhibition is -14.2%. As for `CCC(=O)C(C)C1(C(=O)OC)NC(=S)NC(=O)C1C#N` (centres undefined), the growth inhibition is -22.1%.

Turning to `CCNC(=O)CCN(C(=O)O)S(=O)(=O)c1ccc(NC(=O)c2ccccc2)cc1`, the growth inhibition is -8.7%. The value for `Cc1cnc(-c2ccccc2)o1` was 0.9%.
